From PubChem
Most compounds without a hit are left out; they make up all but 3.6% or so of the library.
Pf apPOL block – Pf-apPOL inhibitors, biochemical, fluorescence | Plasmodium falciparum apicoplast DNA polymerase (apPOL) | Recombinant Pf-apPOL, molecular beacon fluorescence, 1.5 h | inhibition, % at 10 µM | 210,000 compounds, 0.25% hits | AID 1794808, 2022
mHTT-CaM PPI inh – mutant huntingtin-calmodulin interaction inhibitors – biochemical, AlphaScreen, primary screen | 190,000 compounds, 3.6% hits | AlphaScreen His-mHTT/GST-CaM binding, luminescence | AID 1671202, 2021 | P42858 | inhibition, % at 15 µM;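 also: 0% = both proteins with DMSO and 100% = one protein alone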
Numbers without * were called inactive; i = inactive; . = no result given. Rule as the data show it: active = inhibition above about 50%; inactive = the rest.

SMILES	Pf apPOL block	mHTT-CaM PPI inh
CC(=O)N1CCc2[nH]c3ccc(C(=O)NCc4ccc(N5CCCC5)cc4)cc3c2C1	-1.6	88.6*
O=C(Cn1c(-c2nnco2)cc2ccccc21)NCc1ccco1	25.4	69.1*
NC(=O)C(=O)Nc1nc(-c2ccccc2)cs1	-2.0	0.1
Cc1cccc(NC(=O)O[C@@H]2C[C@H]3C[C@@H]2[C@H]2CCCCN2C3)c1	-5.1	2.8
CC(C)c1nc(N2CCCC2=O)sc1C(=O)N1CCN(c2ccc(F)cc2)CC1	-0.6	32.5
c1ccc2c(N3CCOCC3)nc(N3CCCCC3)nc2c1	-5.5	-21.0
Cc1cccc(NC(=O)N2CCc3[nH]cnc3C2c2ccncc2)c1 (stereo unspecified)	-1.0	-5.7
COc1ccc2[nH]cc(CCN3CC(C(=O)Nc4ccc(Cl)cc4)CC3=O)c2c1 (stereo unspecified)	-2.8	40.1
O=[N+]([O-])c1ccc(NCCCNS(=O)(=O)c2ccc(Cl)cc2)c(C(F)(F)F)c1	6.8	53.0*
COc1cccc(C(=O)NC(c2ccc([N+](=O)[O-])cc2)c2cc(Cl)c3cccnc3c2O)c1 (stereo unspecified)	-9.0	20.0
O=C1CCCc2oc3ccc(NS(=O)(=O)c4cc([N+](=O)[O-])ccc4Cl)cc3c21	10.1	27.0
O=C(NCc1ccc2c(c1)OCO2)c1ccc2nc(-c3ccccn3)c(-c3ccccn3)nc2c1	61.0*	7.9
O=C(COc1ccc(F)cc1)Nc1nnc(C2CC(=O)N(c3ccc(F)cc3)C2)o1 (stereo unspecified)	-1.8	67.7*
COc1ccc(NC(=O)N2CCCC2c2nc(-c3ccccc3OC)no2)cc1F (stereo unspecified)	-2.9	1.2
O=C(Nc1cccc(F)c1)c1cc(S(=O)(=O)NCCc2ccccc2)ccc1F	-3.5	6.0
Cn1cc(CN2CCC(C(=O)NCCCN3CCCC3)CC2)c2cc(Cl)ccc21	-1.3	54.7*
CCOC(=O)NC(=O)c1ccsc1NC(=O)c1nc2ccccc2s1	8.4	62.3*
O=C1C2C3C=CC(C3=C(c3ccccc3)c3ccccc3)C2C(=O)N1c1ccccn1 (stereo unspecified)	-8.6	0.0
COc1ccc(NC(=O)C2=C(C)Nc3ncnn3C2c2cccc(OC)c2OC)cc1 (stereo unspecified)	-4.0	0.0
CC(C)N1C(=O)C2(SCCN2C(=O)c2ccccc2F)c2ccccc21 (stereo unspecified)	0.4	22.2
CN1CCc2cc(C(CNC(=O)c3ccccc3Br)N3CCOCC3)ccc21 (stereo unspecified)	-24.3	38.3
Brc1ccc(C=Nc2c(-c3ccco3)nc3ccccn23)cc1	-1.2	33.0
COc1ccc(CC(=O)Nc2ccc3c(c2)OCO3)cc1	-3.5	3.1
CN(C)c1ccc(Cc2ccc(N(C)C)cc2)cc1	-10.4	.
CC1=NN(c2ccc(Cl)c(C(=O)O)c2)C(=O)/C1=C/c1ccc(Cl)cc1	3.0	6.0
SMILES	Pf apPOL block	mHTT-CaM PPI inh
O=C(NC(Nc1ccc(Br)cc1)C(Cl)(Cl)Cl)c1cccc([N+](=O)[O-])c1 (stereo unspecified)	-5.6	96.0*
COc1ccccc1C1C2=C(CCCC2=O)Nc2nc(-c3cccc(C)c3)nn21 (stereo unspecified)	-2.0	6.3
COc1cc(C2C(C#N)=C(N)Oc3c2oc(CO)cc3=O)cc(OC)c1OC (stereo unspecified)	3.9	1.9
Cc1ccccc1-c1cc2c(c3c1ccn3C)C1CCC2C1 (stereo unspecified)	-6.1	20.0
O=C(NC1CC2CC1N(C(=O)Cc1ccsc1)C2)c1cccnc1 (stereo unspecified)	-2.9	-0.6
Cc1ccc(S(=O)(=O)Nc2ccc(Cl)cc2)cc1[N+](=O)[O-]	-0.6	8.7
COc1cc(-c2noc(C)c2/C=C/c2ccc(N)cc2)cc(OC)c1OC	-4.6	52.7*
Cc1ccccc1NC(=O)C1CC(=O)N(c2ccc3c(c2)CCN3C(=O)C2CC2)C1 (stereo unspecified)	12.1	5.1
O=C(NC(c1cccc(F)c1)c1ccc2cccnc2c1O)c1ccccc1 (stereo unspecified)	-3.6	100.3*
O=S(=O)(Nc1nc2ccccc2nc1N1CCOCC1)c1ccccc1	.	2.5
COc1cc(NC(=O)N2CCOc3ccc(C)cc32)cc(OC)c1OC	-6.7	7.5
COc1ccc2c(=O)c(-c3ccccc3OC)coc2c1	-7.1	-1.2
Cc1ccc(C)n1-c1ccc(Br)cc1	-5.8	.
COc1ccccc1Nc1nc(-c2c(C)nc3ccccn23)cs1	-2.6	61.5*
Cc1ccc(C)c(Cc2c(C)nc3c(C(=O)NC4CC4)cnn3c2C)c1	-6.3	53.0*
Cc1ccc(C)c(-c2coc(-c3ccc(N)cc3)n2)c1	-0.7	53.1*
CCOCCCNC(=O)CN1C(=O)/C(=C/c2ccc(C(F)(F)F)cc2)Sc2ccccc21	-25.8	16.0
O=C(NC1CC2CC1N(C(=O)c1ccc(Cl)s1)C2)c1cccnc1 (stereo unspecified)	-1.8	5.7
COCCCNC(=O)N1CCN(Cc2nc3cccnc3n2-c2ccccc2)CC1	-0.7	-0.5
COc1ccc(OC)c(S(=O)(=O)n2cc([N+](=O)[O-])cn2)c1	-11.3	100.0*
Cc1noc(C)c1S(=O)(=O)NCC1CCN(S(=O)(=O)C2CC2)CC1	-4.9	-10.2
Oc1cc(O)c2ncccc2c1	1.2	100.4*
O=C(Nc1cccc(F)c1)N1CCC2(CC1)Nc1cccnc1NC2=NCc1ccccc1	-8.8	98.7*
O=C(Nc1cnn(Cc2ccc(Cl)cc2Cl)c1)c1cc(-c2ccc(F)cc2)on1	-1.6	-2.0
CC1=CC(=O)C(C(C)C)=C/C1=N\OC(=O)c1ccc(C)cc1	-5.5	i
SMILES	Pf apPOL block	mHTT-CaM PPI inh
Cc1ccc(COCc2nn(C)c3c2CN(S(=O)(=O)c2ccc(C)c(F)c2)CC3)cc1	-0.6	2.9
COc1ccc(/C=C/c2[nH]c(=O)[nH]c(=O)c2[N+](=O)[O-])cc1Br	-4.0	25.0
COc1ccc(NC(=O)N2CCC3(CC2)Nc2ccccc2-n2cccc23)c(OC)c1	6.2	63.5*
Cc1ccc(OCC(=O)Nc2ccc(S(=O)(=O)NC(C)(C)C)cc2)c(C)c1	-7.9	8.8
Cc1ccc(NCc2noc(-c3ccccc3Cl)n2)cc1	-2.9	5.8
COc1cccc(/C=C2\N=C(c3cccc(OC)c3)OC2=O)c1	0.0	2.0
O=C1Cc2cc(NC(=O)NC(c3ccccc3)c3ccccc3)ccc2N1	-3.7	22.1
CC(C)CC(C(=O)NC1CCCC1)N1C(=O)c2ccccc2C1=O (stereo unspecified)	-6.6	2.0
CCOc1cc(C=C2SC(=S)N(C(C)C(=O)O)C2=O)ccc1O (stereo unspecified)	-8.7	20.0
CCn1cc2c3c(cccc31)CN(C(=O)Cc1cccc(F)c1)CC2	-2.0	66.0*
O=C(c1ccc(F)c(Cl)c1)N1CCC(n2c(-c3ccco3)nc3cccnc32)C1 (stereo unspecified)	-3.4	97.8*
CC(C)C(=O)N(C)CC(=O)N1N=C(c2ccc(F)cc2)CC1c1ccccc1 (stereo unspecified)	-3.2	17.4
O=C(O)Cn1nnc(-c2ccccc2Cl)n1	-17.8	2.5
CCOc1ccccc1N1CCN(c2nccn3cncc23)CC1	-14.9	53.5*
O=[N+]([O-])c1ccc(/C=C/CNc2cccc(F)c2)o1	4.0	58.7*
COc1ccc(NC(=O)c2cnn3c2NC(c2cccs2)CC3C(F)(F)F)cc1OC (stereo unspecified)	0.5	29.0
Cc1ccccc1-n1nc2c(c1NC(=O)c1ccccc1C(F)(F)F)CSC2	-10.6	31.0
O=C(C(Cc1ccccc1)N1C(=O)c2ccccc2C1=O)N1CCN(c2ccc(F)cc2)CC1 (stereo unspecified)	-13.7	50.9*
Cc1cc(F)ccc1NC(=O)c1cc2n(n1)CCCN(Cc1ccccc1)C2=O	-1.8	-1.7
